Reference: PubChem BioAssay (NCATS)
Where “and” joins values, the source holds several entries; their conditions need not be identical. Equal entries are not always repeated. Inconclusive results are not listed. Where a structure was tested more than once in an assay, its records may differ in their call. Calls of active or inactive are those of the source. Unless noted, calls follow the shape of the dose curve; as a rule, active = well fitted curve in either direction with a large enough effect (not every such curve was filed as active); inconclusive = small, poorly fitted or top-dose-only effect, or another doubt; inactive = flat fitted curve, though single readings scatter.

Assays:
[1] = biological target: Cytochrome P450 3A4 (Homo sapiens) (UniProt P08684); test: qHTS Assay for Activators of Cytochrome P450 3A4 (AID 885; active = well fitted curve in the direction sought with a large enough effect; an effect the other way counts as inactive or inconclusive; also: nearly all actives have a fitted effect of over 65% in size; also: potency is read from the fitted curve at half-maximal effect)
Procedure, shortened: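 Signal was normalized against complete inhibition by 57 uM ketoconazole. The reaction used 20nM CYP3A4 with 25uM Luciferin-PPXE, 10-min compound preincubation and a 60-min NADPH-supported step at RT.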

[2] = qHTS Assay for Lipid Storage Modulators (AID 1519; calls by dose curve); details: Drosophila S3 cells, BODIPY lipid droplet/cell ratio, laser cytometry, cells loaded with oleic acid; for activity change, negative = inhibition: at 57.5 µM (top of the series)
Procedure, shortened: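 Cells seeded at 5,000 per well were treated with compounds over a concentration series and loaded with oleic acid (400 uM, as added). Lipid droplet fluorescence (488 nm excitation, 500-530 nm channel) was read by laser-scanning cytometry and normalized to 20 uM Triacsin C.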

[3] = biological target: Lysosomal acid glucosylceramidase (Homo sapiens) (UniProt P04062); test: Glucocerebrosidase-p2 (AID 348; in the data active = potency below about 10 µM; also: potency is read from the fitted curve at half-maximal effect); details: purified GBA, blue fluorogenic substrate, 40 min
Procedure, shortened: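 Compounds titrated from 0.6 nM upwards against 0.2 nM enzyme in pH 5.9 citric acid/KH2PO4, taurocholate, tween-20; blue fluorogenic substrate 80 uM, 40 min room temperature, stopped and read Ex 365/Em 440 for AC50.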

[4] = AP1 Signaling Pathway (AID 357); details: ME-180 AP-1-bla reporter, EGF-induced, beta-lactamase ratio, 5 h; at 7.69 µM (top of the series) unless noted; also: % is scaled to controls: 0 for no effect and ±100 for the full control effect
Procedure, shortened: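 ME-180 cells with beta-lactamase reporter under AP-1 response element, stimulated with EC50 EGF; compounds tested in titration series, 5 h at 37 °C. CCF4 substrate added 2.5 h at room temperature; 460/530 nm emission ratio gave %activity and AC50.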

[5] = NFAT Signaling Pathway (AID 444); details: Jurkat NFAT-bla M1, carbachol, beta-lactamase ratio, 5 h; at 7.69 µM (top of the series) unless noted;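 also: carbachol stimulus at about its EC50 of 1 µM final; % is scaled to controls: 0 for no effect and ±100 for the full control effect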
Procedure, shortened: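 Jurkat cells with NFAT-driven β-lactamase reporter and co-expressed M1 receptor, stimulated with carbachol (final 1 uM, ~EC50), compound titration, 5 h at 37 °C. CCF4 loaded 1 h at RT; 460/530 nm ratio gave %activity and AC50.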

[6] = Stat Signaling Pathway (AID 446); details: ME-180 SIE beta-lactamase reporter, IL-6 stimulated, 5 h; at 7.69 µM (top of the series) unless noted;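 also: ME-180 cervical cancer cells given 40 pM IL-6 alongside compound; SIE-controlled beta-lactamase reporter measured as 460/530 nm FRET emission ratio; % is scaled to controls: 0 for no effect and ±100 for the full control effect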
Procedure, shortened: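 Reporter line: ME-180 cervical carcinoma, SIE-beta-lactamase. Treatment: compound with 40 pM IL-6, 5 hrs, 37 C, in low-serum OPTI-MEM with 10 mM HEPES pH 7.3. Detection: 460/530 nm fluorescence.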

[7] = biological target: Glucocorticoid receptor (Homo sapiens) (UniProt P04150); test: GR-GFP Redistribution (AID 450;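 active = compounds whose dose series gives a full or clear partial fitted curve of increased nuclear translocation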; also: potency is read from the fitted curve at half-maximal effect); details: U2OS GR-GFP nuclear translocation, laser cytometry, 2 h
[8] = biological target: Glucocorticoid receptor (Homo sapiens) (UniProt P04150); test: GR-EFC Redistribution (AID 451; calls by dose curve; also: potency is read from the fitted curve at half-maximal effect); details: CHO-K1 GR-EFC translocation, beta-gal luminescence, 2 h
Procedure, shortened: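 CHO-K1 cells expressing nuclear EA and GR-ED fragments of b-gal; compounds titrated up to 46 uM final, 2 h at 37 C. GR nuclear translocation read as complemented b-gal luminescence after 1 h RT detection.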

[9] = biological target: Mitogen-activated protein kinase 10 (Mus musculus) (UniProt Q61831); test: JNK3 AlphaScreen Assay (AID 530);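 also: kinase came from lysate of stimulated human HepG2 cells; signal reports phosphorylation of biotinylated GST-cJun 1-79 at Ser73 with 10 µM ATP; % is scaled to controls: 0 for no effect and ±100 for the full control effect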
Procedure, shortened: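 qHTS format: compounds tested as titrations against IL-1beta/TNF-alpha-activated HepG2 lysate JNK3 with biotin-GST-cJun substrate and 10 uM ATP at room temperature. Loss of anti-phospho-cJun AlphaScreen signal indicates inhibition.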

[10] = biological target: Ubiquitin carboxyl-terminal hydrolase 1 (Homo sapiens) (UniProt O94782); test: Inhibitors of USP1/UAF1: Pilot qHTS (AID 504865; active = well fitted curve in the direction sought with a large enough effect; an effect the other way counts as inactive or inconclusive; also: nearly all actives have a fitted effect of over 35% in size; also: potency is read from the fitted curve at half-maximal effect)
Procedure, shortened: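 USP1/UAF1 complex (1nM) preincubated with compound 15 min at room temperature, then Ub-Rho substrate (150nM final) added. Fluorescence read kinetically at 480/540 nm, 6 reads every 60 seconds. Buffer: 50mM HEPES pH 7.8, 0.5mM EDTA, 0.1 mg/ml BSA, 1mM TCEP, 0.01% Tween-20.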

[11] = biological target: Cytochrome P450 1A2 (Homo sapiens) (UniProt P05177); test: p450-cyp1a2 (AID 410; calls by dose curve; also: potency is read from the fitted curve at half-maximal effect;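 as to activity change, negative = inhibition: -100% = full effect of reference inhibitor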)
Procedure, shortened: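 Human CYP1A2 (20nM) demethylated Luciferin-ME at its Km (100uM) in 100mM KPO4. After 10 min compound preincubation, NADPH regeneration ran the reaction 60 min at room temperature. Luciferin was read by luminescence, normalized to 57 uM furafylline.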

[12] = biological target: 3',5'-cyclic-AMP phosphodiesterase 4B (Homo sapiens) (UniProt Q07343); test: qHTS Assay for Inhibitors of PDE-IV (AID 607; active = well fitted activation curve with a large enough effect in the main read-out, with a control signal flat, not every such curve was filed as active; also: % of control where 0% means no effect)
Procedure, shortened: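 Cell-based read-out of cAMP via a modified cyclic nucleotide-gated channel and membrane potential dye (535/590 nm) in HEK293 cells expressing PDE4 endogenously. Compounds tested up to 22.9 uM final; 100 uM RO 20-1724 reference.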

[13] = measured here: cell count channel max response
[14] = measured here: lipid channel max response

Lysosomal acid glucosylceramidase (Homo sapiens), sequence (P04062 whole entry, looked up): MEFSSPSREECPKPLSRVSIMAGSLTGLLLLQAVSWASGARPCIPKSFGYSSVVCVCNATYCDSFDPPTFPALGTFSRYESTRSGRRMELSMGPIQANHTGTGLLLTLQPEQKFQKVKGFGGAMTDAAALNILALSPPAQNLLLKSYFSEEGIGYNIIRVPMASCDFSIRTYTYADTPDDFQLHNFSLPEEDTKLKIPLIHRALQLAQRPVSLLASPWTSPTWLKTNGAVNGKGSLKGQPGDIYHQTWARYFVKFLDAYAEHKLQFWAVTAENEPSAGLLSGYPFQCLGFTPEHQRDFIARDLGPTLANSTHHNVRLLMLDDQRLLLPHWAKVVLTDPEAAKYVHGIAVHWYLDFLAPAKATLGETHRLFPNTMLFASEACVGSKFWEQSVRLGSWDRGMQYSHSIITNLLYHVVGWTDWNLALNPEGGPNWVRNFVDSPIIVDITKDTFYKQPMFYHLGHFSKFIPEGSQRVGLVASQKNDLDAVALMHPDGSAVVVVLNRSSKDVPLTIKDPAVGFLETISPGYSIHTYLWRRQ
Cytochrome P450 3A4 (Homo sapiens), sequence (P08684 whole entry, looked up): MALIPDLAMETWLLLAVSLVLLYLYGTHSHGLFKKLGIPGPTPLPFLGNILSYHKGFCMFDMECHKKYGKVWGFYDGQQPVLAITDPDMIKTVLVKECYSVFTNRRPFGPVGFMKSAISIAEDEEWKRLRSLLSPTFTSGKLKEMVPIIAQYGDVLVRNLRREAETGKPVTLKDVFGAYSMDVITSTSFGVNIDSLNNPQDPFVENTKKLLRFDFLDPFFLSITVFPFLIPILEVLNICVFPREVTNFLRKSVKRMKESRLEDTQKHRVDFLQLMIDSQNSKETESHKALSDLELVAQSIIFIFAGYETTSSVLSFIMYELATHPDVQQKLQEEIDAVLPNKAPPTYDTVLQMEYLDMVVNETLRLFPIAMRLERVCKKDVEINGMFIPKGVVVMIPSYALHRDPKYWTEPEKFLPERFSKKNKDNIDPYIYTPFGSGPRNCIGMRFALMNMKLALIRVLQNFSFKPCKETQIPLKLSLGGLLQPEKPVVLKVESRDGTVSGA
Glucocorticoid receptor (Homo sapiens), sequence (P04150 whole entry, looked up, the tested form may be a part): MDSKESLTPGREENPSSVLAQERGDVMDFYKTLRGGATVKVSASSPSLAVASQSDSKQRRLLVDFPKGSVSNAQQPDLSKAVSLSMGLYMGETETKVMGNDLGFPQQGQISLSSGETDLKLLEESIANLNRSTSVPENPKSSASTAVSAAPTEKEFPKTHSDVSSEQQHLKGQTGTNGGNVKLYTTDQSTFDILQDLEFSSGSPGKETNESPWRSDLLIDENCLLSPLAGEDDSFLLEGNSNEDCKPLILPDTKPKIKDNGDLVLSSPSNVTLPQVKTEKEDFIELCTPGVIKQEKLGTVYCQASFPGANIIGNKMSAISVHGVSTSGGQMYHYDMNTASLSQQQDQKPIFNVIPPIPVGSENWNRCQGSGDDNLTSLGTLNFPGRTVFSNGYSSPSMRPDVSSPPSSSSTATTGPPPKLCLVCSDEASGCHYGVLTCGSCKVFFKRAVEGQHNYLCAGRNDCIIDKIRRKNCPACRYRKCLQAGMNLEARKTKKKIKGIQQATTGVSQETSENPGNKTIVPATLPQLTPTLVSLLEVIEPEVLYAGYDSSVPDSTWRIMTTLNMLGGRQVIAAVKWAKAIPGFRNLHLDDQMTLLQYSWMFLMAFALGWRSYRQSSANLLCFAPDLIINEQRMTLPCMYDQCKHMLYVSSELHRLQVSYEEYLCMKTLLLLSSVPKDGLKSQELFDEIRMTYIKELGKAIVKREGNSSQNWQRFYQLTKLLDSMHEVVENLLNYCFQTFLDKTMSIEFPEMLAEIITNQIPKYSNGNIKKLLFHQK
3',5'-cyclic-AMP phosphodiesterase 4B (Homo sapiens), sequence (Q07343 whole entry, looked up): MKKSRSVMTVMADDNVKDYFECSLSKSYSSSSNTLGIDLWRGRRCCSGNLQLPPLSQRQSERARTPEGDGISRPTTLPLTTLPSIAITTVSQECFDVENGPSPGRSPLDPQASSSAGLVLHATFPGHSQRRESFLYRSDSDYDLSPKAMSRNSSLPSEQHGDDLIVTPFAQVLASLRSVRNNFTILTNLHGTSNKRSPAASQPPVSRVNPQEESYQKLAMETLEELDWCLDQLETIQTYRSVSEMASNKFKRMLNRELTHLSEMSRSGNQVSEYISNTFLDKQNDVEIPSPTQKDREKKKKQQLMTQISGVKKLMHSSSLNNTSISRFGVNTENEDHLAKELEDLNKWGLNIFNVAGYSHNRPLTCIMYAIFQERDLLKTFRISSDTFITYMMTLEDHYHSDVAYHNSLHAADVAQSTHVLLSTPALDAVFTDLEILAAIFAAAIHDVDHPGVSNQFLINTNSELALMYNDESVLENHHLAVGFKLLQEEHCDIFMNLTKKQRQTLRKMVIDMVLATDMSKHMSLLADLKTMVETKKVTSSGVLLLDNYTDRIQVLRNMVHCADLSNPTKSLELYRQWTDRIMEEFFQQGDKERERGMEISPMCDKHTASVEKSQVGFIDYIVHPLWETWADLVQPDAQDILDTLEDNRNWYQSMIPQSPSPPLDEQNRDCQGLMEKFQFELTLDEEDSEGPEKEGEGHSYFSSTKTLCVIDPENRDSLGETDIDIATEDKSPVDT
Cytochrome P450 1A2 (Homo sapiens), sequence (P05177 whole entry, looked up): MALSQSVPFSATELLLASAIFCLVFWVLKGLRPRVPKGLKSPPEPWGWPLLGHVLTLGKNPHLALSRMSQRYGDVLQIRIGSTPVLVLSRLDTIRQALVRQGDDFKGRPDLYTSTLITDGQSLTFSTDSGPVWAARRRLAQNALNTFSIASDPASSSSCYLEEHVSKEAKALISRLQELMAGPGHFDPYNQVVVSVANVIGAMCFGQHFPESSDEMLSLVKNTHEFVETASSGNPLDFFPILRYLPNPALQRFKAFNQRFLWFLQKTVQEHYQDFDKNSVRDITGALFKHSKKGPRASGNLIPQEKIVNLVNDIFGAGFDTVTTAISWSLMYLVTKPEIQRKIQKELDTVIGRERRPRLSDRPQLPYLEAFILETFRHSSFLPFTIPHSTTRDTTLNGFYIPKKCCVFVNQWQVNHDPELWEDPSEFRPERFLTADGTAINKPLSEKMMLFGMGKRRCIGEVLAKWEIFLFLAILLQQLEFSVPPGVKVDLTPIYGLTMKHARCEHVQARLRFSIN
Ubiquitin carboxyl-terminal hydrolase 1 (Homo sapiens), sequence (O94782 whole entry, looked up): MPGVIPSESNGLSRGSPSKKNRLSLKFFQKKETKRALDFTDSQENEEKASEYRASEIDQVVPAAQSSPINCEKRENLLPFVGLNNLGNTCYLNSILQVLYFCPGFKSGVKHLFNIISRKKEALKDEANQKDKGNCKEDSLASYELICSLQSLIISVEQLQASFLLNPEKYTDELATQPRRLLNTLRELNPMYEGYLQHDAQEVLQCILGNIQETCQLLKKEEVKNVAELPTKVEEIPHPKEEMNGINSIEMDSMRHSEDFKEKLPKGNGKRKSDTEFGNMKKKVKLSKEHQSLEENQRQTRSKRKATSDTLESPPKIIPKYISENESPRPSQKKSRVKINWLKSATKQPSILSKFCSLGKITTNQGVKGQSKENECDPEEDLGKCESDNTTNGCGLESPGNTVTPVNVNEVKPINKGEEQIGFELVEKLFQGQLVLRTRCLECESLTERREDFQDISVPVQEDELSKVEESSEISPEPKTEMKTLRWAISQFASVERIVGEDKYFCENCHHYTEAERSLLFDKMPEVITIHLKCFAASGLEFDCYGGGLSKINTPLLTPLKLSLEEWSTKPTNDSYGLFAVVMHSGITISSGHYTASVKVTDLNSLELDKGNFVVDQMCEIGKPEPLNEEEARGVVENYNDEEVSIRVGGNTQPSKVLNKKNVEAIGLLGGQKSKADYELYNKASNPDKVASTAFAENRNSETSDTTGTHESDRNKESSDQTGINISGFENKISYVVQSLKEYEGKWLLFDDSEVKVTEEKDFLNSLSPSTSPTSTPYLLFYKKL

O=c1c(O)c(-c2ccc(O)cc2)oc2ccccc12
-12.3%: max response [2, 13]
-1%: max response [2, 14]
inactive: Potency [1] | activity change, negative = inhibition [2] 8.84%

COc1ccc(-c2nc3cnc(N(C)C)nc3n(-c3ccccc3)c2=O)cc1
inactive: Potency [3] > 11.4 µM | activity change, negative = inhibition [4] 0.239% | activity change, negative = inhibition [5] 3.47% | activity, negative = inhibition [6] 3.24% | Potency [7] > 9.22 µM | Potency [8] > 46 µM | Potency [9] | Potency [10]

COc1ccc(-c2nc3cnc(OC)nc3n(CCC#N)c2=O)cc1
inactive: Potency [3] > 11.4 µM | activity change, negative = inhibition [4] -7.37% | activity change, negative = inhibition [5] -4.16% | Potency [7] > 9.22 µM | Potency [8] > 46 µM | Potency [9] | Potency [12] | Potency [10]
active: Potency [11] 6.31 µM

COc1cc(C)c(C(=O)Oc2cc(C)c(C(=O)O)c(O)c2C)c(OC)c1C
inactive: Potency [1]

COc1ccc(Oc2ncc3nc(-c4cccs4)c(=O)n(Cc4cccs4)c3n2)cc1
inactive: Potency [3] > 11.4 µM | activity change, negative = inhibition [5] -3.5% | Potency [7] > 9.22 µM | Potency [8] > 46 µM | Potency [9] | Potency [12]

COc1ncc2nc(C)c(=O)n(C[C@H]3CCCO3)c2n1
inactive: Potency [3] > 11.4 µM | activity change, negative = inhibition [4] -6.08% | activity change, negative = inhibition [5] -9.08% | activity, negative = inhibition [6] -2.46% | Potency [7] > 9.22 µM | Potency [8] > 46 µM | Potency [9] | Potency [12]

CN(C)c1ncc2nc(CCc3ccccc3)c(=O)n(Cc3ccc(F)cc3)c2n1
inactive: Potency [3] > 11.4 µM | activity change, negative = inhibition [4] 8.4% | activity change, negative = inhibition [5] -4.39% | activity, negative = inhibition [6] 13.2% | Potency [7] > 9.22 µM | Potency [8] > 46 µM | Potency [12] | Potency [1]
active: Potency [11] 10 µM

COc1cccc(Nc2ncc3nc(-c4cccs4)c(=O)n(-c4ccccc4)c3n2)c1
inactive: Potency [3] > 11.4 µM | activity change, negative = inhibition [4] -24.2% | activity change, negative = inhibition [5] -15.6% | activity, negative = inhibition [6] 3.1% | Potency [8] > 46 µM | Potency [9] | Potency [12] | Potency [1]
active: Potency [11] 3.16 µM | Potency [10] 35.5 µM

c1cncc(-c2nc(-n3ccnc3)c3ccccc3n2)c1
inactive: Potency [3] > 11.4 µM | activity change, negative = inhibition [4] 14.5% | activity change, negative = inhibition [5] 8.3% | activity, negative = inhibition [6] -3.82% | Potency [7] > 46 µM | Potency [8] > 46 µM | Potency [9] | Potency [12] | Potency [10]

O=C(Nc1cccc(F)c1)N1CCCC2(CCN(C(=O)c3ccco3)CC2)C1
inactive: Potency [3] > 11.4 µM | activity change, negative = inhibition [4] -8.03% | Potency [8] > 46 µM | Potency [9]

COc1cccc(-c2cc(NCCc3c[nH]c4ccc(OC)cc34)ncn2)c1
active: Potency [11] 0.794 µM
inactive: Potency [3] > 11.4 µM | activity change, negative = inhibition [4] -7.38% | activity change, negative = inhibition [5] -9.49% | activity, negative = inhibition [6] -5.09% | Potency [7] > 46 µM | Potency [8] > 46 µM | Potency [12] | Potency [1] | Potency [10]

COc1ccc(-n2c(=O)c(-c3ccc(F)c(F)c3)nc3cncnc32)cc1
inactive: Potency [3] > 11.4 µM | activity change, negative = inhibition [4] -1.43% | activity change, negative = inhibition [5] 1.94% | activity, negative = inhibition [6] -16.2% | Potency [7] > 9.22 µM | Potency [8] > 46 µM | Potency [9] | Potency [12] | Potency [1] | Potency [10]

COCCn1c(=O)c(-c2ccc(Cl)cc2)nc2cncnc21
active: Potency [11] 0.2 µM
inactive: Potency [3] > 11.4 µM | activity change, negative = inhibition [4] -10.8% | activity change, negative = inhibition [5] 9.96% | activity, negative = inhibition [6] 1.43% | Potency [7] > 9.22 µM | Potency [8] > 46 µM | Potency [9] | Potency [12] | Potency [1]

O=C(c1cccc(F)c1)N1CCC[C@@]2(CCN(Cc3ccncc3)C2)C1
inactive: Potency [3] > 11.4 µM | activity change, negative = inhibition [4] -12% | activity change, negative = inhibition [5] -14.7% | activity, negative = inhibition [6] -0.901% | Potency [8] > 46 µM | Potency [9] | Potency [12] | Potency [1]

Cc1noc(C)c1-c1ccc2ncnc(NCCN3CCOCC3)c2c1
active: Potency [11] 15.8 µM
inactive: Potency [3] > 11.4 µM | activity change, negative = inhibition [4] 1.93% | activity, negative = inhibition [6] -22.6% | Potency [7] > 46 µM | Potency [8] > 46 µM | Potency [9] | Potency [12] | Potency [1] | Potency [10]

CCNc1ncc2nc(-c3ccc(F)cc3)c(=O)n(C)c2n1
inactive: activity change, negative = inhibition [4] -8.75% | activity change, negative = inhibition [5] -26% | activity, negative = inhibition [6] -0.235% | Potency [7] > 9.22 µM | Potency [8] > 46 µM | Potency [9] | Potency [12] | Potency [10]
active: Potency [11] 0.501 µM

CC(=O)NCCNc1ncnc2ccc(-c3ccccc3C#N)cc12
active: Potency [11] 3.98 µM
inactive: Potency [3] > 11.4 µM | activity change, negative = inhibition [4] -5.09% | activity, negative = inhibition [6] 6.69% | Potency [7] > 46 µM | Potency [8] > 46 µM | Potency [9] | Potency [12] | Potency [1] | Potency [10]

Nc1ncnc2c1ncn2C1OC(CO)C(O)C1O (stereo unspecified)
inactive: activity change, negative = inhibition [2] 9.6% and 14.7%
31.9% and 67.8%: max response [2, 14]
19.8% and 38.9%: max response [2, 13]

COC(=O)N1CCC2(CC1)CN(C(=O)Nc1ccc(OC)cc1)C2
inactive: Potency [3] > 11.4 µM | activity change, negative = inhibition [4] -27.1% | Potency [11] | activity change, negative = inhibition [5] 14.1% | activity, negative = inhibition [6] -0.967% | Potency [8] > 46 µM | Potency [9] | Potency [12]

CC(=O)OC1CC[C@]2(C)C(CC(OC(C)=O)[C@@]3(C)C4=CC(=O)OC(c5ccoc5)[C@]4(C)CCC23)C1(C)C (stereo partly specified)
6.31 µM (active) and inactive: Potency [1]

Nc1ccn(C2OC(CO)C(O)C2O)c(=O)n1 (stereo unspecified)
-5.62% and 10.3%: max response [2, 14]
-9.2% and 5.05%: max response [2, 13]
inactive: activity change, negative = inhibition [2] 2.01% and 0.795%

CN(C)C(=O)c1ccc(-c2cncnc2NCc2cccs2)cc1
inactive: activity change, negative = inhibition [4] 8.21% | activity change, negative = inhibition [5] 6.04% | activity, negative = inhibition [6] 17.8% | Potency [7] > 46 µM | Potency [8] > 46 µM | Potency [9] | Potency [12] | Potency [1] | Potency [10]
active: Potency [11] 20 µM

c1cncc(CNc2ccnc(-c3cccnc3)n2)c1
inactive: Potency [3] > 11.4 µM | activity change, negative = inhibition [4] 8.01% | activity change, negative = inhibition [5] 10.2% | activity, negative = inhibition [6] 8.94% | Potency [7] > 46 µM | Potency [8] > 46 µM | Potency [9] | Potency [10]

COc1cccc(Nc2ncc3nc(CCc4ccccc4)c(=O)n(Cc4cccs4)c3n2)c1
inactive: Potency [3] > 11.4 µM | activity, negative = inhibition [6] -28.9% | Potency [7] > 9.22 µM | Potency [9] | Potency [12] | Potency [1] | Potency [10]
active: Potency [11] 3.16 µM
